Conditions in all cases: concentration: 10 µM; 24 h
For test [1], the system named is HCC1569. Description: cell number relative to DMSO (% of DMSO); higher = more cells (less growth inhibition / toxicity). The essentials: (§1)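 After 24 h at 37 °C with compounds at 10 µM, in triplicate, HCC1569 and TDF cells were fixed with 3.7% formaldehyde. Immunostaining used a rabbit anti-H1.0 antibody and an AlexaFluor 647 secondary, with DAPI, and six fields per well were imaged at ×10. H1.0 nuclear intensity or cell number is presented as percent of the plate control, from the median of replicates, with HCC1569 values smoothed for positional effects.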

The test system of test [2] is TDF. The test is described as above. The essentials: as §1
Test [3] deals with TDF. Description: H1.0 immunofluorescence intensity relative to DMSO (% of DMSO); higher = stronger H1.0 induction, active = 120 or more. The essentials: as §1
Test [4] relates to HCC1569. Description: H1.0 immunofluorescence intensity relative to DMSO (% of DMSO); higher = stronger H1.0 induction, active = 140 or more. Summed up:
as §1

Each structure is given as a SMILES string. ± gives the standard deviation of the averaged measurements.
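Throughout, for H1.0 immunofluorescence intensity relative to DMSO: TDF is a line of transformed human dermal fibroblasts of mesenchymal origin.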
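Throughout, for cell number relative to DMSO: TDF denotes transformed human dermal fibroblasts of mesenchymal origin.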

`CCc1cccc2c3c([nH]c12)C(CC)(CC(=O)O)OCC3` (stereo not drawn) [Etodolac]: the cell number stood at 98.6 in the test with HCC1569 [1] and 101 in the test on TDF [2]. The H1.0 immunofluorescence intensity in the test on TDF [3] is 97 (inactive); in the test on HCC1569 [4] it was 105 (inactive).

As to `Br.Oc1ccc(C2CNCCc3c2cc(O)c(O)c3Cl)cc1` (stereo not drawn) [Fenoldopam bromide], the cell number was determined as 103 with HCC1569 [1] and 100 in the test with TDF [2]. Further, the H1.0 immunofluorescence intensity with TDF [3] is 86.4 (inactive); in the test on HCC1569 [4], 99.2 (inactive).

For `NC(N)=NC(=O)c1nc(Cl)c(N2CCCCCC2)nc1N` [5-(N,N-hexamethylene)amiloride], the results for the cell number in the test on HCC1569 [1] and in the test with TDF [2] were 96 and 85.1, respectively. Moreover, the H1.0 immunofluorescence intensity is 113 (inactive) with TDF [3] and 100 (inactive) in the test on HCC1569 [4].

On to `CN(CCOc1ccc(NS(C)(=O)=O)cc1)CCc1ccc(NS(C)(=O)=O)cc1` [Dofetilide], for which the cell number came out at 98 in the test on HCC1569 [1] and 121 in the test with TDF [2]. Further, the H1.0 immunofluorescence intensity is 103 (inactive) with TDF [3] and 99.5 (inactive) in the test on HCC1569 [4].

Turning to `CCCCCC=CCC1OC1C(O)C=CCC=CCCCC(=O)O` (stereo not drawn) [Hepoxilin B3], the results for the cell number in the test with HCC1569 [1] and with TDF [2] were 102 and 95, respectively. For the same compound, the H1.0 immunofluorescence intensity is 95.2 (inactive) with TDF [3] and 93.1 (inactive) in the test on HCC1569 [4].

With `CNC1(C)C2CCC(C2)C1(C)C.Cl` (stereo not drawn) [Mecamylamine hydrochloride], the cell number in the test on HCC1569 [1] stood at 106; with TDF [2], 108. The H1.0 immunofluorescence intensity in the test on TDF [3] is 94.1 (inactive); in the test with HCC1569 [4], 93.5 (inactive).

For the compound `CC12CCC(=O)C=C1CCC1C2C(O)CC2(C)C(C(=O)CO)CCC12` (stereo not drawn) [Corticosterone], the figures for the cell number in the test on HCC1569 [1] and in the test on TDF [2] were 101 ± 2.6 and 103.3 ± 0.6, respectively. Moreover, the H1.0 immunofluorescence intensity was 92.8 (inactive) in the test with TDF [3] and 100 (inactive) with HCC1569 [4].

On to `CC(C)CC(NC(=O)C1OC1C(=O)O)C(=O)NCCCCN=C(N)N` (stereo not drawn), for which the cell number with HCC1569 [1] was found to be 99.92 ± 0.64; in the test on TDF [2], 96.3 ± 6.9. Further, the H1.0 immunofluorescence intensity was 97.7 (inactive) in the test on TDF [3] and 97.3 (inactive) with HCC1569 [4].

In the case of `CCCCN(CCCC)CC(O)c1cc(Cl)cc2c1-c1ccc(Cl)cc1/C2=C/c1ccc(Cl)cc1` (stereo not drawn), the figures for the cell number in the test on HCC1569 [1] and with TDF [2] were 103 and 108, respectively. Also, the H1.0 immunofluorescence intensity in the test with TDF [3] was 90.7 (inactive); in the test on HCC1569 [4] it was 104 (inactive).

With `CNCCCN1c2ccccc2CCc2ccccc21.Cl` [Desipramine hydrochloride], the cell number with HCC1569 [1] came out at 102; with TDF [2], 97.5. In addition, the values for the H1.0 immunofluorescence intensity in the test with TDF [3] and in the test on HCC1569 [4] were 98.7 (inactive) and 92.6 (inactive), respectively.

With `NCCCS(=O)(=O)[O-].[Na+]` [3-Amino-1-propanesulfonic acid sodium], the results for the cell number in the test with HCC1569 [1] and with TDF [2] were 94.4 and 99.3, respectively. For the same compound, the H1.0 immunofluorescence intensity in the test on TDF [3] was 93.2 (inactive); in the test with HCC1569 [4], 91.9 (inactive).

Regarding `CCCCCC=CCC=CCC=CCC=CCCCC(=O)O` [Arachidonic acid], the cell number amounted to 104 ± 6.4 in the test on HCC1569 [1] and 93.9 ± 1.1 in the test with TDF [2]. The H1.0 immunofluorescence intensity is 101 (inactive) with TDF [3] and 105 (inactive) with HCC1569 [4].

The values above are taken from the supplement of paper PMC7156485.
